Results published in the supplement of paper PMC12636033.
± gives the standard deviation of the averaged measurements. Over roughly 33,000 sequences, “E-score (rank enrichment, -0.5 to 0.5)” has its median near -0.0068; the highest 2% begin near 0.24. The sample holds the highest values, similar sequences and a random draw of the others, so the mix is not that of the screen.

Test system: muMax20 (Max(13-93) K31hArg/K57hArg, M65Nle)
Assay: PBM 8-mer E-score (E-score (rank enrichment, -0.5 to 0.5)); higher = stronger preferential binding
Procedure: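 Protein binding microarray (universal PBM chip covering all 10-mers in fixed probe flanks) with chemically synthesized human Max(13-93) bHLH-LZ analogs (not full-length Max) bearing noncanonical residues (hArg, Tha, Aib, Nle at 65) and aromatic Cys staples. Read-out per 8-mer (and its reverse complement): E-score (rank-based enrichment, -0.5 to 0.5) and Z-score of median probe intensity.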

Row | Sequence | PBM 8-mer E-score
1 | CTGTGGGA | -0.0483 ± 0.025
2 | CTGTAGGC | -0.151 ± 0.011
3 | GTAGACTA | -0.0707 ± 0.066
4 | AGAATATC | 0.129 ± 0.027
5 | TATGGTAA | 0.108 ± 0.0077
6 | GTTAACTA | 0.213 ± 0.0029
7 | AAGATATC | 0.155 ± 0.027
8 | CCTCGGTA | -0.295 ± 0.042
9 | CATATAAC | 0.219 ± 0.048
10 | GGGAACAA | 0.144 ± 0.0098
11 | GGCGTACA | -0.082 ± 0.02
12 | ATAGATGA | 0.0906 ± 0.033
13 | AGCTCCTA | -0.251 ± 0.015
14 | AACACGGT | -0.129 ± 0.055
15 | GAGCCAAC | -0.0474 ± 0.026
16 | TCGAGAGA | -0.0503 ± 0.027
17 | AACAATAC | 0.319 ± 0.063
18 | AAAACAAC | 0.00369 ± 0.069
19 | AAACATAA | 0.246 ± 0.1
20 | ATAAAACG | 0.194 ± 0.02
21 | GATTAATC | -0.0526 ± 0.063
22 | GTACGATA | 0.163 ± 0.033
23 | AAGTGTGA | 0.0524 ± 0.053
24 | ACGTGGCG | 0.165 ± 0.085
25 | CAGTGGGG | -0.0911 ± 0.22

Row | Sequence | PBM 8-mer E-score
26 | AACCCATC | -0.108 ± 0.085
27 | TTGTAAAA | 0.24 ± 0.053
28 | AGTATCTA | 0.344 ± 0.011
29 | TATGGAAA | 0.148 ± 0.034
30 | CACAATAC | 0.126 ± 0.028
31 | ATATAAGA | 0.262 ± 0.064
32 | ACCTTGTA | 0.238 ± 0.077
33 | GTAACGTA | 0.0209 ± 0.03
34 | ACGGCCGG | -0.2416 ± 0.0019
35 | TACATGTA | 0.157 ± 0.069
36 | GAGCCCTA | -0.14 ± 0.018
37 | ATTCATTG | 0.148 ± 0.014
38 | TAGTACTA | 0.0405 ± 0.17
39 | AGAAACAA | 0.2614 ± 0.0014
40 | GCGTGTTA | 0.195 ± 0.089
41 | ATATTAAA | 0.326 ± 0.0046
42 | AAAAACGG | -0.048 ± 0.14
43 | CCTCCTAA | 0.0365 ± 0.0066
44 | AAACTTTA | 0.2 ± 0.068
45 | AAATGTGC | 0.121 ± 0.067
46 | TGATATAA | 0.211 ± 0.09
47 | GGACGTGA | -0.122 ± 0.048
48 | CATCGAGC | -0.0831 ± 0.0056
49 | ATCATGAG | 0.111 ± 0.046
50 | CCTAAATA | 0.123 ± 0.022

Row | Sequence | PBM 8-mer E-score
51 | CATAGTAA | 0.163 ± 0.055
52 | CTATGCCA | 0.0539 ± 0.12
53 | GATGAATA | 0.24 ± 0.097
54 | GAGAGTCA | 0.0012 ± 0.088
55 | ATATACTC | 0.128 ± 0.077
56 | CCTGCCCC | -0.167 ± 0.078
57 | ATGTGTAG | 0.239 ± 0.068
58 | CTATATGC | 0.238 ± 0.043
59 | TGTGCACA | 0.221 ± 0.046
60 | AGGCACGA | 0.109 ± 0.032
61 | ACATAATA | 0.294 ± 0.053
62 | AACAAATA | 0.24 ± 0.0093
63 | ATGCTCGA | 0.0908 ± 0.059
64 | AAAAATAT | 0.229 ± 0.035
65 | AGTGTCCC | -0.0112 ± 0.012
66 | GCGGAACC | -0.175 ± 0.0029
67 | GCACGTGC | 0.454 ± 0.049
68 | ACTAATAG | 0.191 ± 0.025
69 | AATTAAGC | 0.191 ± 0.046
70 | TGCATTAA | 0.277 ± 0.062
71 | ACCCCTCC | 0.155 ± 0.011
72 | GGTGCAAA | 0.0271 ± 0.074
73 | CACCCCTC | 0.11 ± 0.013
74 | GTATTGAA | 0.209 ± 0.047
75 | CAACTTGG | -0.0581 ± 0.1

Row | Sequence | PBM 8-mer E-score
76 | CAATACCA | 0.149 ± 0.042
77 | AATAGGGG | 0.0563 ± 0.032
78 | ATTAGTTA | 0.173 ± 0.015
79 | GAGTCCAA | -0.159 ± 0.12
80 | CATGGCAC | 0.0103 ± 0.037
81 | GTGAATTA | 0.191 ± 0.067
82 | AACAACGA | 0.147 ± 0.012
83 | GGGGTGAA | 0.0293 ± 0.058
84 | TCGAAACA | 0.00709 ± 0.067
85 | CATATGAA | 0.0777 ± 0.049
86 | ACGGTTCA | -0.138 ± 0.047
87 | GTACATAA | 0.175 ± 0.0024
88 | AATCACGA | 0.00734 ± 0.13
89 | AATATAAA | 0.324 ± 0.012
90 | AGAAATAC | 0.0602 ± 0.05
91 | GACGCGGC | -0.105 ± 0.025
92 | CACACGCG | 0.258 ± 0.038
93 | GGGCAAAA | -0.107 ± 0.024
94 | CATTTCAA | 0.217 ± 0.053
95 | AGTAACAG | 0.142 ± 0.024
96 | ATACAAAA | 0.305 ± 0.0098
97 | TTAATAAA | 0.238 ± 0.028
98 | CTACCGCC | -0.156 ± 0.014
99 | ATTATATA | 0.242 ± 0.03
100 | CAATGGTA | 0.0785 ± 0.022

Row | Sequence | PBM 8-mer E-score
101 | ATTTGTAC | 0.176 ± 0.038
102 | AAACTCGG | -0.00029 ± 0.062
103 | ACATACAA | 0.137 ± 0.076
104 | ATCTGACG | -0.0395 ± 0.07
105 | GGTTTGTA | -0.00997 ± 0.022
106 | GGTATACA | 0.109 ± 0.022
107 | ATAATTAG | 0.223 ± 0.1
108 | CAAACCTA | 0.125 ± 0.027
109 | ATTGTATC | 0.304 ± 0.027
110 | ACCGTCAA | -0.205 ± 0.0036
111 | CATGTGCA | 0.292 ± 0.063
112 | GATGCTGA | -0.131 ± 0.16
113 | AACATGGA | 0.135 ± 0.0038
114 | ATCACGTA | 0.144 ± 0.055
115 | AACACGTG | 0.481 ± 0.017
116 | AGTGTGTC | -0.0164 ± 0.029
117 | CCTGAAAG | 0.0218 ± 0.0043
118 | CTACATAG | 0.138 ± 0.14
119 | AGTATACT | 0.258 ± 0.04
120 | TCGAACGA | 0.0488 ± 0.053
121 | ACCAGTTG | -0.0933 ± 0.12
122 | CGCGCTCA | -0.127 ± 0.012
123 | ACATTTAA | 0.258 ± 0.14
124 | GTAATTTA | 0.0797 ± 0.016
125 | CAGTGCAC | -0.103 ± 0.061

Row | Sequence | PBM 8-mer E-score
126 | AATAAATG | 0.278 ± 0.018
127 | TAATTGTA | 0.146 ± 0.091
128 | AGCACTCG | -0.199 ± 0.078
129 | GACGCAGA | -0.0585 ± 0.079
130 | CCAACAGA | -0.00227 ± 0.052
131 | AAAAACCA | 0.244 ± 0.0092
132 | CGAAACAG | -0.176 ± 0.0078
133 | ATTCGCCA | -0.152 ± 0.018
134 | AATCTGCC | -0.0641 ± 0.019
135 | CCCTGCAC | -0.03728 ± 0.00027
136 | ATAATCAA | 0.0671 ± 0.022
137 | ATGCGGAG | 0.00298 ± 0.056
138 | AACAAATC | 0.243 ± 0.016
139 | GAAGCACC | -0.0676 ± 0.049
140 | ATTTATTC | 0.241 ± 0.046
141 | GAAACATC | 0.0279 ± 0.095
142 | GACGGTGC | -0.0722 ± 0.033
143 | ACCATGCA | 0.28 ± 0.096
144 | ATCACATA | 0.168 ± 0.048
145 | AACTGAAA | 0.146 ± 0.092
146 | CGCGTGAC | 0.268 ± 0.12
147 | TCGAGGAA | -0.0274 ± 0.069
148 | AGTTGCAC | -0.00822 ± 0.011
149 | AGATTCGG | -0.118 ± 0.032
150 | GCGGCATA | -0.00641 ± 0.021

Row | Sequence | PBM 8-mer E-score
151 | ATAAGAAA | 0.141 ± 0.043
152 | AATGATAA | 0.11 ± 0.021
153 | AGCATGTA | 0.228 ± 0.034
154 | AATGAATT | 0.238 ± 0.013
155 | ATCAAAAT | 0.0188 ± 0.1
156 | ATACTAAC | 0.164 ± 0.066
157 | AATCACAA | 0.172 ± 0.028
158 | GTACTCCA | -0.0757 ± 0.025
159 | AACATGTG | 0.353 ± 0.042
160 | AAAGTAGA | 0.0577 ± 0.0065
161 | GGTTATAA | 0.145 ± 0.068
162 | AAAAGTAC | 0.184 ± 0.042
163 | CCGTGATA | -0.0912 ± 0.033
164 | AAGTGTCT | 0.0152 ± 0.031
165 | CTGTGGTA | 0.0865 ± 0.061
166 | TTCCCGAA | -0.0933 ± 0.0092
167 | CTCATACC | 0.014 ± 0.025
168 | GATGAATC | 0.0791 ± 0.018
169 | ACTATATC | 0.273 ± 0.02
170 | GGCGGGGA | 0.245 ± 0.082
171 | ATCTACTC | -0.0945 ± 0.036
172 | AATGACCC | 0.074 ± 0.021
173 | AAAACCTT | 0.103 ± 0.011
174 | AGGGCAAA | -0.0293 ± 0.034
175 | GTATAAAC | 0.137 ± 0.05
